High-throughput results deposited in PubChem BioAssay by National Center for Advancing Translational Sciences (NCATS).
HCMV inh – qHTS Assay for inhibitors of the human cytomegalovirus (HCMV); HFF cells, HCMV-luciferase reporter, 72 h; hits give low values; activity change, negative = inhibition, % at 57.5 µM; hit rate 4.5% among 410,000; AID 1259415, 2018; in the data active = activity change below about -60%; inconclusive = no clear call, values can overlap the other calls; inactive = above about -39%
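After 16 h attachment at 37C, HFF cells received test compound and HCMV-luciferase (1 PFU/cell); reporter luminescence read 72 h later, data normalized against buffer-only and known inhibitor Salinomycin.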
Tb PYK inh – qHTS of Trypanosoma Brucei Inhibitors. TbPYK enzyme, Kinase-Glo Plus ATP luminescence, 45 min. Potency, µM (titrated, usually from 76.8 µM), for inactives: at the highest dose activity, negative = inhibition, hits mostly inhibitors. hit rate 0.12% among 410,000; also: potency is read from the fitted curve at half-maximal effect; nearly all actives have a fitted effect of over 50% in size
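Quantitative HTS: titrated library compounds versus trypanosomal pyruvate kinase in TEA buffer (pH 7.2) containing KCl, MgCl2, BSA and Tween-20. Reactions were initiated with ADP, 130 uM final. Kinase-Glo Plus luminescence was read after 45 min at RT.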
RE007 growth inh – qHTS Assay for Inhibitors of the HIV-1 protein Vpr; AID 651644, 2012; S. pombe RE007 Vpr strain, BacTiter-Glo ATP luminescence, 24 h; hit rate 0.21% among 360,000; Potency, µM (series often up to 92.2 µM), for inactives: top-dose activity change, negative = less growth, actives largely listed as inhibitors; active = well fitted falling curve with a large enough effect; inconclusive = small, poorly fitted or top-dose-only effect; inactive = no such curve, though single readings can be large or run the other way; also: potency is read from the fitted curve at half-maximal effect; nearly all actives have a fitted effect of over 50% in size
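Fission yeast strain RE007, carrying one chromosomally integrated HIV-1 vpr copy, was seeded at OD 0.01 in PMG+AL medium with 23 nL pinned compound. After 24 h at 30 °C and 99% humidity, viability was read by BacTiter-Glo luminescence.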
FBPA Giardia inh – qHTS Assay for Inhibitors of Fructose-1,6-bisphosphate Aldolase from Giardia Lamblia | purified Giardia FBPA | AID 2451, 2010 | Potency, µM (highest dose often 59.6 µM), for inactives: at the highest dose activity, negative = inhibition, actives largely listed as inhibitors | hit rate 0.71% among 290,000; also: potency is read from the fitted curve at half-maximal effect; nearly all actives have a fitted effect of over 55% in size
Target sequence (A8B2U2 whole entry, looked up): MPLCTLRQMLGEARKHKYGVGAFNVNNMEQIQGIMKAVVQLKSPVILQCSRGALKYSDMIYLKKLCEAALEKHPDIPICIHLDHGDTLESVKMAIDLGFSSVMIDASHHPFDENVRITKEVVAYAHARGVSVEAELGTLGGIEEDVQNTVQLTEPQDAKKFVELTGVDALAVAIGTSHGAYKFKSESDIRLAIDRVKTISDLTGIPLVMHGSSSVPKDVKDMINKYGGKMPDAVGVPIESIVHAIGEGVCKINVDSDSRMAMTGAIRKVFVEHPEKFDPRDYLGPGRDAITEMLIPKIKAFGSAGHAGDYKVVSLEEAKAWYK
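Giardia FBPA (40 nM reagent) was preincubated 10 min at RT with compound (up to 57.5 uM final), then substrate plus GAPDH/TPI/NAD/arsenate coupling system with diaphorase/resazurin was added; resorufin fluorescence (525/598 nm) was read after 20 min.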
Sm TGR inh – qHTS Assay for the Inhibitors of Schistosoma Mansoni Peroxiredoxins; Schistosoma mansoni thioredoxin glutathione reductase (TGR), Q962Y6; purified TGR, DTNB reduction, TNB absorbance 405 nm; Potency, µM (titrated, usually from 114 µM), for the others: at the top dose activity change, negative = inhibition, most hits filed as inhibitors; hit rate 3% among 360,000; also: potency is read from the fitted curve at half-maximal effect; nearly all actives have a fitted effect of over 60% in size
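First, TGR (20 nM dispensed) and NADPH were mixed with compound. Second, a 15 min room-temperature incubation followed. Third, further NADPH and then DTNB were added to start the reaction. Finally, TNB absorbance was monitored kinetically.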
FMDV antiviral – High Throughput Screening for Foot and Mouth Disease Virus Antivirals; FMDV antiviral cell-based qHTS; Potency, µM (doses to about 57.9 µM), for the others: top-dose activity change, negative = inhibition, usual class: inhibitors; hit rate 1.2% among 410,000; AID 1159524, 2015; calls by dose curve; tested in HEK293T cells; also: read-out not given here; potency is read from the fitted curve at half-maximal effect; nearly all actives have a fitted effect of over 45% in size
Active calls of the source: *; ? = inconclusive; . = not tested or not shown; ! = not confirmed by another sample; [ ] = dose if it differs, or a comment. Shown are actives, neighbours in structure and some others; about 7.7% of the full set was active somewhere. Unless noted, calls follow the shape of the dose curve; as a rule, active = well fitted curve in the direction sought with a large enough effect; inconclusive = small, poorly fitted or top-dose-only effect, or another doubt; inactive = no such curve, though single readings can be large; an effect the other way counts as inactive or inconclusive. % is scaled to controls: 0 for no effect and ±100 for the full control effect.

SMILES | HCMV inh | Tb PYK inh | RE007 growth inh | FBPA Giardia inh | Sm TGR inh | FMDV antiviral
CCCCCCCc1cc2ccccc2c(=O)o1 | . | . | . | -1% | . | .
Cc1c(C)c2ccc(OCC(=O)N[C@@H](Cc3ccccc3)C(=O)O)cc2oc1=O | -77* | -1% | -3% | 18% | 27% | -1%
O=C(CN1C(=O)NC2(CCCC2)C1=O)Nc1ccccc1F | 2 | -5% | -5% | 3% | 2% | 21%
O=C1c2cccc3cc([N+](=O)[O-])cc(c23)C(=O)N1CCN1CCCC1 | -100* | 3% | -17% | -6% | -17% | -1%
N#Cc1c(-c2ccccc2)cc(C2CC2)nc1N | -6 | -4% | -14% | 2% | 7% | -21%
COCCNC(=S)Nc1ccc2nc(N3CCN(C)CC3)cc(C)c2c1 | 71 | 8% | 3% | -3% | 40µM* | -17%
COc1ccc(N(C(=O)CCl)C(C(=O)NC2CCCCC2)c2cccnc2)cc1 (stereo unspecified) | -102* | -11% | -10% | 1% | 14µM* | 11µM*
Cn1c(O)c(N=NC(N)=S)c2ccccc21 | . | -24% | . | . | . | .
Fc1ccc(NC(=S)Nc2cccnc2)cc1 | 6 | -4% | 0% | 0% | . | 3%
CCC(C)[C@H](NC(=O)c1cc2cc(Cl)ccc2n1C)C(=O)N1CCC(C(=O)O)CC1 (stereo partly specified) | -68* | -3% | 3% | -1% | -14% | -6%
O=C(Nc1ccc(Oc2ccccc2)cc1)c1csc([C@@H]2O[C@H](CO)[C@@H](O)[C@H]2O)n1 | -93* | -12% | 10% | . | . | 16µM*
COc1ccc(NC(=O)N2c3ccc(OC)cc3[C@@H](NCc3cnc[nH]3)[C@H](C)[C@H]2c2ccccc2)cc1 | 32 | . | . | . | . | .
Cc1cc(=O)[nH]c2ccccc12 | -11 | -2% | 24% | 3% | -25% | 8%
CC(C)c1ccc(/C=N/NC(=O)C(=O)NCCCN2CCOCC2)cc1 | -62* | -3% | 10% | 4% | 8% | -18%
CCOc1ccc2nc(N3CCCC(C(=O)Nc4ccc(OC)c(Cl)c4)C3)sc2c1 (stereo unspecified) | 38 | -4% | . | . | 2% | 0%
Cc1cc2c(=Cc3ccc(N(C)C)cc3)c3ccccc3n2[n+]1C | -97* | -19% | 0% | . | . | 0%
CC(C)CN(CC(C)C)CC(O)COc1ccccc1Br (stereo unspecified) | -76* | 0% | 0% | -15% | 1% | ?
COc1cccc(N2CCN(C(=O)c3cccc(-n4c(C)nc5cccnc54)c3)CC2)c1 | 0 | 0%[15.4 µM] | . | . | 1% | 28µM*
O=C1NCCN(Cc2c(F)cccc2Cl)C1CC(=O)N1CCCO1 (stereo unspecified) | -7 | -5% | 1% | -12% | 28µM* | -7%
CC(C)c1ccc(C(C)NC(=S)NC2CCCCC2)cc1 (stereo unspecified) | -89* | -6% | -5% | 5% | 7% | ?
Cc1cnc(C)c(-c2cc(F)cc3c2OC(CNC(=O)Cc2c(C)noc2C)C3)n1 (stereo unspecified) | . | . | . | . | . | -2%
COc1cc(NC(=O)c2cc(-c3ccccc3O)no2)cc(OC)c1OC | 3 | -5% | . | . | 0% | -22%
O=C1NC(Cc2ccc(O)cc2)c2nc3ccc(Br)cc3c(=O)n2-c2cc3ccccc3cc21 (stereo unspecified) | -94* | 1% | 8% | . | . | ?
Cc1ccc(-c2nnc(Nc3ccc4c(c3)OCO4)c3ccccc23)cc1S(N)(=O)=O | -73* | -7% | -4% | -17% | 4% | 37%
O=C(Nc1ccc2c(c1)CCCN2C(=O)c1ccccc1)c1ccccc1Br | -70* | 1% | 1% | 3% | 10% | ?
Clc1ccc(SCc2cn3ccccc3n2)cc1 | -37 | 6% | -3% | 1% | -1% | 0%
